Assay outcomes (PubChem)
Hits are enriched below; roughly 7.3% of the tested compounds scored in any of these assays.
NPC1 promoter act = qHTS Assay for NPC1 Promoter Activators. hit rate 2.4% among 320,000. Potency, µM (highest dose often 9.22 µM), for inactives: top-dose activation, most hits filed as activators. Huh7 NPC1 promoter luciferase reporter, 24 h; further: % of control where 0% means no effect; nearly all actives have a fitted effect of over 60% in size
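Quantitative HTS used a cell-based reporter: Huh7 cells stably bearing the NPC1 promoter upstream of luciferase were treated with compounds for 24 h, and promoter activation was read as luminescence.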
SMN2 splice enh = qHTS Assay for Enhancers of SMN2 Splice Variant Expression; HEK293 SMN2-luciferase splicing reporter, luminescence, 30-36 h; Potency, µM (series often up to 46.1 µM), for the others: top-dose activity change, positive = activation, usual class: activators; hit rate 2.8% among 210,000; AID 1458, 2008; further: % of control where 0% means no effect; nearly all actives have a fitted effect of over 55% in size
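HEK293 cells carry an SMN2 minigene-luciferase reporter in which exon 7 inclusion puts luciferase in frame. Cells were seeded at 2000 cells/well, attached for 10-12 hours, then exposed to compounds for 30-36 hours at 37C before ONE-Glo luminescence.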
FLuc modulator = qHTS profiling assay for firefly luciferase inhibitor/activator using purifed enzyme and Km concentrations of substrates (counterscreen for miR-21 project). Potency, µM (highest dose often 57.5 µM), for the others: top-dose activity change, negative = inhibition, actives largely listed as inhibitors. purified FLuc, Km substrates, luminescence inhibition. Luciferin 4-monooxygenase (Photinus pyralis), P08659. hit rate 6.9% among 360,000. AID 588342, 2011;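 further: plate controls were vehicle for no effect and reference inhibitor for full effect; nearly all actives have a fitted effect of over 55% in size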
Target sequence (P08659 whole entry, looked up): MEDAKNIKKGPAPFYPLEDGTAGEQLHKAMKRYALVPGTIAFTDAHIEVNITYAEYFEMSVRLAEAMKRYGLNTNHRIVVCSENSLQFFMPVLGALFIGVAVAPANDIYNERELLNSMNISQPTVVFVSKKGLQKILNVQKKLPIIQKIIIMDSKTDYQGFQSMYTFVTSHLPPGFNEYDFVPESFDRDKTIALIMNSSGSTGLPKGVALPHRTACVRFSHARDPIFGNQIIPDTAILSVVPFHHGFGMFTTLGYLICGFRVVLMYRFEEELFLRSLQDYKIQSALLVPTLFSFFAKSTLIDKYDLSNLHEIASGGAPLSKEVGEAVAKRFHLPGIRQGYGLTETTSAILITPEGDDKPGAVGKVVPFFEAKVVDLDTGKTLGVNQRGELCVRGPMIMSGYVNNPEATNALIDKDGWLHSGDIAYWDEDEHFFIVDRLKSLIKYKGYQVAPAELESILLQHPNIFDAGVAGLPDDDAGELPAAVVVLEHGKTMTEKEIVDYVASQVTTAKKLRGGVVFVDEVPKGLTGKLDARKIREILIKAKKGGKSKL
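Purified P. pyralis luciferase (10nM final) with 10uM D-luciferin and 10uM ATP (Km levels) in 50mM Tris acetate pH 7.5, 10mM Mg acetate, 0.01% Tween-20, 0.05% BSA; qHTS 6-point titration, ~60 µM downward; luminescence read.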
KinaseGlo FLuc = Counterscreen for Luciferase (Kinase-Glo TM) Inhibition; Potency, µM (titrated, usually from 38.3 µM), for inactives: top-dose activity change, negative = inhibition, actives largely listed as inhibitors; Kinase-Glo luciferase, ATP luminescence, 8 min; hit rate 0.28% among 200,000; Luciferin 4-monooxygenase (Photuris pensylvanica), Q27757; further: on the % scale 0 is the no-effect control and ±100 the full control effect; nearly all actives have a fitted effect of over 60% in size
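Kinase-Glo luciferase light output from ATP and luciferin was measured with 10 uM ATP, within the enzyme's linear range. Buffer: 50 mM imidazole pH 7.2, 50 mM KCl, 7 mM MgCl2, 0.01% Tween 20, 0.05% BSA; luminescence read after 8 min at ambient temperature.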
ELG1 genotox = qHTS screen for small molecules that induce genotoxicity in human embryonic kidney (HEK293T) cells expressing luciferase-tagged ELG1; HEK293T ELG1-luciferase reporter, luminescence, 16 h; Potency, µM (top dose mostly 46 µM), for inactives: at the highest dose activity change, positive = activation, hits mostly activators; hit rate 1.3% among 330,000; AID 504466, 2011; further: % of control where 0% means no effect; nearly all actives have a fitted effect of over 60% in size
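Quantitative HTS format in 1536-well plates. HEK293T ELG1-luciferase reporter cells receive test compound and are incubated 16 hr at 37 °C, 5% CO2; ONE-Glo added, 30 min room temperature, then luminescence read.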
Rab9 promoter act = qHTS Assay for Rab9 Promoter Activators; AID 485297, 2010; Huh7 Rab9 promoter-luciferase reporter, luminescence, 24 h; hit rate 2.8% among 320,000; Potency, µM (titrated, usually from 9.22 µM), inactives show at the top dose activation, negative = inhibition, hits mostly activators; further: % of control where 0% means no effect; nearly all actives have a fitted effect of over 60% in size
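Stable Rab9-luc Huh7, 1500 cells/well, 2 h settle; cmpd in DMSO, 24 h, 37 °C/5% CO2; luciferase reagent 10 min RT; luminescence.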
The depositor's hits bear a star. The call rests on the fitted dose curve; in most records, active means well fitted curve in the direction sought with a large enough effect; inconclusive means small, poorly fitted or top-dose-only effect, or another doubt; inactive means no such curve, though single readings can be large; an effect the other way counts as inactive or inconclusive. Potency means the concentration at half of the fitted maximal effect.

How did CCOc1ccc(S(=O)(=O)Nc2ccc(-c3ccc(N4CCCC4)nn3)cc2)cc1 do in these assays?
FLuc modulator: 0%

How did COc1ccc(N2C(=O)NC(NC(=O)C(C)(C)C)(C(F)(F)F)C2=O)cc1 (stereo unspecified) do in these assays?
NPC1 promoter act: -3%; FLuc modulator: -1%; ELG1 genotox: 1%; Rab9 promoter act: -4%

Results for O=C(O)c1cc(-c2ccc3c(c2)OCO3)nc2ccccc12 ?
NPC1 promoter act: 9%; SMN2 splice enh: 14%; FLuc modulator: 8.5µM*; KinaseGlo FLuc: -17%; ELG1 genotox: 4%; Rab9 promoter act: -7%

What do the screens show for `Cc1ccc(S(=O)(=O)N2CCC(C)CC2)c([N+](=O)[O-])c1`?
NPC1 promoter act: -3%; SMN2 splice enh: -8%; FLuc modulator: -2%; KinaseGlo FLuc: 1%; ELG1 genotox: -3%; Rab9 promoter act: -7%

What do the screens show for `CCCCCc1nnc(NC(=O)C(=O)OCC)s1`?
NPC1 promoter act: -2%; SMN2 splice enh: 10%; FLuc modulator: -14%; KinaseGlo FLuc: 1%; ELG1 genotox: 0%; Rab9 promoter act: -2%

How did Cc1cnc(C(=O)Nc2nnc(C(C)C)s2)cn1 do in these assays?
NPC1 promoter act: 2.5µM*; SMN2 splice enh: 13µM*; FLuc modulator: inconclusive; KinaseGlo FLuc: -2%; ELG1 genotox: 9.2µM*; Rab9 promoter act: 2.8µM*

What do the screens show for `CC(=O)Nc1ccc(-c2cn3cc(C)ccc3n2)cc1`?
NPC1 promoter act: 3.2µM*; SMN2 splice enh: 4.5µM*; FLuc modulator: 1.9µM*; KinaseGlo FLuc: 23%; ELG1 genotox: inconclusive; Rab9 promoter act: 1µM*

What do the screens show for `C#CCSc1nnc(-c2ccc(O)cc2)o1`?
NPC1 promoter act: 27%; SMN2 splice enh: inconclusive; FLuc modulator: inconclusive; KinaseGlo FLuc: -6%; ELG1 genotox: inconclusive; Rab9 promoter act: inconclusive

How did Oc1c(Br)cc(C2N=C(c3ccccc3)NO2)cc1Br (stereo unspecified) do in these assays?
NPC1 promoter act: 18%; SMN2 splice enh: -20%; FLuc modulator: 17µM*; KinaseGlo FLuc: -5%; ELG1 genotox: 19%; Rab9 promoter act: 8%

What do the screens show for `O=C(c1ccco1)N1CCC2(CC1)CCN(c1ccccc1)CC2`?
SMN2 splice enh: -24%; KinaseGlo FLuc: -1%

What do the screens show for `CCOC(=O)c1c(C)[nH]c(C(=O)OCCOc2ccc(Cl)cc2)c1C`?
NPC1 promoter act: 17%; SMN2 splice enh: 15%; FLuc modulator: -17%; KinaseGlo FLuc: 0%; ELG1 genotox: inconclusive; Rab9 promoter act: 10%

How did Cc1cc(/C=C2\SC(=S)N(Cc3ccco3)C2=O)c(C)n1-c1cccnc1 do in these assays?
NPC1 promoter act: inconclusive; SMN2 splice enh: 5%; FLuc modulator: 4.8µM*; KinaseGlo FLuc: -1%; ELG1 genotox: inconclusive; Rab9 promoter act: inconclusive

Results for Cc1ccc2sc(NNC(=O)C3COc4ccccc4O3)nc2c1C (stereo unspecified) ?
NPC1 promoter act: -1%; SMN2 splice enh: 10µM*; FLuc modulator: 0%; KinaseGlo FLuc: 1%; ELG1 genotox: -2%; Rab9 promoter act: 2%

Results for Cc1ccc(-n2cc(-c3ccccc3)[nH]c2=O)cc1F ?
NPC1 promoter act: 3.2µM*; SMN2 splice enh: 25µM*; FLuc modulator: inconclusive; KinaseGlo FLuc: -7%; ELG1 genotox: inconclusive; Rab9 promoter act: 3.2µM*

How did CCc1cc2c(=O)c(-c3cscn3)coc2cc1OC do in these assays?
NPC1 promoter act: 3.5µM*; SMN2 splice enh: 13µM*; FLuc modulator: 1.7µM*; KinaseGlo FLuc: 0%; ELG1 genotox: inconclusive; Rab9 promoter act: 2µM*

How did Cc1ccc(C2=N/C(=C\c3cccnc3)C(=O)O2)cc1 do in these assays?
NPC1 promoter act: -1%; SMN2 splice enh: -3%; FLuc modulator: inconclusive; KinaseGlo FLuc: -4%; ELG1 genotox: 0%; Rab9 promoter act: 0%

What do the screens show for `COC(=O)c1ccc(NC(=O)Nc2ccccc2C)cc1`?
NPC1 promoter act: inconclusive; SMN2 splice enh: -21%; FLuc modulator: 4.8µM*; KinaseGlo FLuc: -3%; ELG1 genotox: 5%; Rab9 promoter act: inconclusive

Results for COc1ccc2nc(N3CCCCC3)c(C#N)cc2c1 ?
NPC1 promoter act: 17%; SMN2 splice enh: 5%; FLuc modulator: 3.8µM*; KinaseGlo FLuc: -3%; ELG1 genotox: inconclusive; Rab9 promoter act: 3.2µM*

How did Clc1ccc(-c2nsc(N3CCOCC3)n2)c(Cl)c1 do in these assays?
NPC1 promoter act: 0.79µM*; FLuc modulator: 4.3µM*; ELG1 genotox: 3.3µM*; Rab9 promoter act: 1µM*

What do the screens show for `CSc1ncccc1C(=O)OCC(=O)c1ccccc1`?
NPC1 promoter act: 1%; SMN2 splice enh: 2%; FLuc modulator: 12µM*; KinaseGlo FLuc: -3%; ELG1 genotox: 4%; Rab9 promoter act: 0%

Results for N#Cc1cc(C#N)c(SCC(=O)NCC2CCCO2)nc1N (stereo unspecified) ?
NPC1 promoter act: -1%; FLuc modulator: 1%; ELG1 genotox: -1%; Rab9 promoter act: 5%

Results for Cc1nc(/N=C\c2ccc(N(C)C)cc2)sc1C ?
NPC1 promoter act: -1%; FLuc modulator: 0.3µM*; ELG1 genotox: 1%; Rab9 promoter act: -4%

Results for COc1cc(/C=N/N2CCOCC2)ccc1OCc1ccccc1 ?
NPC1 promoter act: 0%; SMN2 splice enh: inconclusive; FLuc modulator: -17%; KinaseGlo FLuc: -2%; ELG1 genotox: 14%; Rab9 promoter act: 7%

What do the screens show for `Cc1ccc(-n2c(=O)c3sccc3n(Cc3cc(=O)n4ccccc4n3)c2=O)cc1`?
NPC1 promoter act: -4%; SMN2 splice enh: inconclusive; FLuc modulator: -2%; KinaseGlo FLuc: 2%; ELG1 genotox: 7%; Rab9 promoter act: -7%

How did Cc1ccc(O)c(NC(=O)c2noc(C(C)C)c2[N+](=O)[O-])c1 do in these assays?
NPC1 promoter act: -2%; SMN2 splice enh: 29%; FLuc modulator: 19µM*; KinaseGlo FLuc: -1%; ELG1 genotox: inconclusive; Rab9 promoter act: -3%

What do the screens show for `CCOc1ccc(C(=O)COC(=O)c2nc3nccc(C)n3n2)cc1`?
NPC1 promoter act: -3%; FLuc modulator: -18%; ELG1 genotox: 4%; Rab9 promoter act: 9%

Results for CC(C)c1nnc(NC(=O)C2CCCN2C(=O)Nc2ccccc2F)s1 (stereo unspecified) ?
NPC1 promoter act: -6%; SMN2 splice enh: -11%; FLuc modulator: 4%; KinaseGlo FLuc: 8%; ELG1 genotox: 0%; Rab9 promoter act: -6%
